Results reported in the supplement of paper PMC6555819.

Assays:
Experiment in all cases: PBM binding z-score (relative to random genomic background probes); higher = stronger binding; sequences stand for … in GC…GCGATTGACAGCGTAGAATGAAGG
[1] = test system: FXR:RXRa (NR concentration 270 nM, RXRa partner concentration 90 nM)
Summary of the method: (§1)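 Ligand-free nuclear receptor dimers were bound for 1 h to custom Agilent 4×180K protein-binding microarrays. Detection used antibodies against each partner (one per run). Binding z-scores rest on regression-normalized fluorescence, with random background probes as the reference.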

[2] = test system: LXRa:RXRa (NR concentration 270 nM, RXRa partner concentration 90 nM)
Summary of the method: as §1

[3] = test system: LXRa homodimer (NR concentration 270 nM)
Summary of the method: as §1

[4] = test system: LXRb:RXRa (NR concentration 270 nM, RXRa partner concentration 90 nM)
Summary of the method: as §1

[5] = test system: LXRb homodimer (NR concentration 270 nM)
Summary of the method: as §1

[6] = test system: PPARa:RXRa (NR concentration 270 nM, RXRa partner concentration 90 nM)
Summary of the method: as §1

[7] = test system: PPARg:RXRa (NR concentration 180 nM, RXRa partner concentration 90 nM)
Summary of the method: as §1

[8] = test system: PPARg:RXRa 270nM:90nM, anti-RXR (NR concentration 270 nM, RXRa partner concentration 90 nM)
Summary of the method: as §1

[9] = test system: PPARg:RXRa 30nM:10nM, anti-RXR (NR concentration 30 nM, RXRa partner concentration 10 nM)
Summary of the method: as §1

[10] = test system: PPARg:RXRa 90nM:30nM, anti-RXR (NR concentration 90 nM, RXRa partner concentration 30 nM)
Summary of the method: as §1

Sequence | PBM binding z-score [1] | PBM binding z-score [2] | PBM binding z-score [3] | PBM binding z-score [4] | PBM binding z-score [5] | PBM binding z-score [6] | PBM binding z-score [7] | PBM binding z-score [8] | PBM binding z-score [9] | PBM binding z-score [10]
ATCTCTAGGTAACGAGTTCAGTGAAAGAGAGGAC | 0.481 | 0.764 | 0.708 | 0.738 | 0.449 | 2.04 | 1.69 | 1.73 | 0.509 | 1.26
CAGACTAGGTCAAGAGGTCAAAGTCCGCTTCCCG | 7.03 | 6.1 | 5.88 | 5.69 | 1.64 | 6.29 | 8.59 | 7.74 | 5.99 | 7.54
AGAACGAGGGCAATAAGTTGATAGCACGGGTGGC | 0.456 | 0.268 | -0.278 | -0.143 | -0.518 | 1.24 | 1.44 | 0.893 | 0.0758 | 0.217
CGAACTAGGTCGGAACAGGACAGTGAAGGATGAT | -0.0248 | -0.452 | -0.434 | -0.642 | -1 | 0.71 | 1.23 | 0.719 | 0.0935 | 0.234
GCATATAGGTAATGCAAGGTGAAAGTCCGATTGT | 0.366 | 1.83 | -0.0493 | 0.568 | -0.489 | 1.74 | 1.05 | 1.15 | 0.286 | 0.74
CCGACTGGGGCAGAAAGGTTGCCATACCATCCGG | -0.157 | -0.408 | -0.611 | -0.446 | -1.22 | 0.46 | 0.735 | 1.19 | -0.155 | 0.7
CCGACTGGGGCAAAGGTTGCCATACTCAGTACGA | -0.0811 | -0.081 | -0.3 | 0.302 | -1.06 | 4.05 | 9.16 | 7.89 | 7.65 | 8.16
CAAACTAAGTCACGAAAGGTCAAAGTCGAATGAC | 5.23 | 6.68 | 6.01 | 5.99 | 2.17 | 5.89 | 4.13 | 4.96 | 2.48 | 4.04
CCGTACGGGTCACGAGGTTATAGCACGACGAGCG | 6.63 | 4.94 | 0.31 | 4.08 | -0.283 | 5.88 | 6.72 | 6.37 | 2.37 | 4.99
CGTCCAAGATCAATGCTAGGTCAGTGAAAGCATT | 0.162 | 0.466 | 0.903 | 0.371 | 0.134 | 0.544 | -0.0678 | -0.118 | -0.166 | -0.214
GCATATAGGTAATATAAGGTGAAAGTCCGATTGT | 1.9 | 3.31 | 0.295 | 1.14 | -0.277 | 1.81 | 1.55 | 1.24 | 0.669 | 1.16
CGAGCTAGGTCAAGGACAGTGAATCTCCGCACGC | 3.4 | 2.03 | -0.283 | 1.22 | -0.582 | 3.06 | 2.07 | 2.14 | 0.109 | 1.07
ACTAGCAGGCCAAGGGTTACTCAAGATTAGTCCG | 0.239 | 2.23 | -0.412 | 0.935 | -0.494 | 2.61 | 4.88 | 5.61 | 4.58 | 5.71
CCTCCTGGGCCAAAAAGGTCATTGATGCCGATAA | 3.19 | 3.89 | 2.81 | 4.12 | 0.202 | 4.47 | 0.997 | 2.63 | 0.448 | 1.63
CCGACTGGGGCATAAGGATACCATAAGCCAGCCC | -0.174 | -0.373 | -0.612 | -0.813 | -1.53 | -0.0359 | 1.29 | 1.46 | 0.0303 | 0.707
CGAACTAGGTCATGGACAGGACAGTGAATAGTAA | 3.85 | 2.37 | -0.0954 | 1.81 | -0.546 | 4.79 | 8.05 | 6.56 | 4.17 | 6.19
TTATCAAGGTGAGCTGAGGTCGTTGATCCAACTC | 1.87 | 1.22 | -0.0853 | 0.999 | -0.746 | 1.87 | 0.583 | 1.19 | 0.537 | 0.566
AGAACGAGGGCAATGAGTTGATGGCACGGGTGGC | 0.145 | 0.254 | -0.585 | -0.493 | -0.436 | 1.25 | 1.29 | 0.598 | -0.239 | 0.238
CAAACTAGGTCACCGGAAGGTCAATGTCCGCATG | 5.97 | 5.52 | 3.83 | 4.64 | 1.09 | 6.05 | 9.44 | 7.81 | 5.6 | 7.57
GCTGGTAGGTCAGGTTGGTCAGCTAACGGGTACG | 1.28 | 1.03 | 0.172 | 0.929 | -0.0209 | 2.05 | 1.44 | 1.88 | 0.102 | 1.02
AATACAGGGTCATCGTAGGGCAGAGTACGCACAG | 7.54 | 6.88 | 2.95 | 5.07 | 1.16 | 5.83 | 6.94 | 6.07 | 2.84 | 4.96
AGTACAGGGTCACTAGGCCAGAGTAGGTACGAAT | 5.64 | 3.74 | -0.159 | 3.25 | 0.166 | 5.73 | 7.54 | 6.4 | 2.95 | 5.23
CCTACTGGGCCATTCATAGGTCATTGATCATATG | 0.867 | 2.17 | 3.55 | 2 | -0.0981 | 2.64 | 1.49 | 1.93 | 0.277 | 1.06
ATCTCTAGGTAAAAATTCAGTGAATCCCGAGGAT | 0.0972 | -0.215 | -0.0718 | -0.277 | 0.956 | 0.272 | 0.62 | 1.34 | 0.671 | 1.1

Sequence | PBM binding z-score [1] | PBM binding z-score [2] | PBM binding z-score [3] | PBM binding z-score [4] | PBM binding z-score [5] | PBM binding z-score [6] | PBM binding z-score [7] | PBM binding z-score [8] | PBM binding z-score [9] | PBM binding z-score [10]
CCTACTGGGCCAGGAAAGGTCATTGATTCAGTGA | 3.42 | 4.12 | 3.32 | 3.74 | -0.202 | 4.18 | 1.95 | 3.03 | 0.929 | 2.15
GCTGCTGGGTCAGGTTGGTCAGCTAACGGGTACG | 0.641 | 0.222 | -0.341 | 0.236 | -0.403 | 1.32 | 0.104 | 0.429 | -0.561 | 0.0436
TGTTGTAGATCAAGCAGGTTAAGAAAGCCTGAGT | -0.212 | -0.245 | -0.47 | -0.0172 | -0.215 | 0.282 | -0.51 | -0.0645 | -0.0716 | -0.0785
TCTTGTAGATCTACAGGAGGTTAAGAAAGATCGA | -0.0507 | 1.18 | 0.0906 | 1.05 | -0.353 | 1.13 | 0.0555 | 1.06 | 2.09 | 1.48
GCTTGTAGATCAAGGGTAAGAAAGACTAAGCTAA | -0.663 | -0.469 | -0.732 | -0.394 | -0.8 | 1.24 | 2.55 | 4.2 | 1.91 | 4.14
TCATATAGATAAAAGGTGAAAGTCGGTGTGGTAA | 1.52 | 1.57 | 0.231 | 1.67 | -0.152 | 3.28 | 3.63 | 5.16 | 5.42 | 5.56
TCTATTAGTTGATTAGGGCATCCGAAACAGCGGA | 0.685 | 0.731 | 0.192 | 0.397 | 0.553 | 0.769 | 0.185 | 1.91 | 3.47 | 2.78
TCTAGTTGGTCAAAAGTCACACACTCGAAATGCG | 1.12 | 1.12 | 0.475 | 1.12 | 0.73 | 3.03 | 5.72 | 6.29 | 6.15 | 7.23
GCTATTAGTTGACAGGGCAACCGAATGATTCTCG | -0.301 | -0.298 | -0.0236 | -0.0105 | -0.293 | 0.0349 | 0.532 | 0.626 | -0.199 | 0.442
TCAAATAGGTAAAGGTGAAAGTCGAACGATATGA | 0.93 | 1.78 | 0.0504 | 1.72 | 0.00812 | 3.48 | 3.34 | 4.34 | 5 | 4.99
CGAACTAGGTCAGAACAGGACAGAGAAGGATGAT | 1.6 | 0.878 | 0.159 | 0.278 | -0.292 | 2.94 | 5.04 | 4.26 | 1.71 | 3.03
CCTACTGGACCATTCAGAGGTCATTGATCATATG | 3.05 | 4.64 | 6.93 | 3.96 | 1.41 | 3.7 | 0.988 | 2.16 | 0.466 | 1.38
ACAGACAGTTGAGTGAAGGTAACTCAGCTGGACG | 0.127 | -0.141 | -0.198 | -0.473 | -0.26 | -0.127 | 0.557 | -0.26 | -0.0499 | -0.284
CAAACTAGGTCACCGGAAGGTCAACGTCCGCATG | 6.21 | 6.05 | 4.21 | 4.6 | 1.1 | 6.13 | 9.54 | 8.04 | 5.72 | 7.83
ACTTACGGATCAACGAGGTTATAGCACGCGTATA | 0.716 | 0.914 | 0.686 | 1.25 | 0.594 | 1.47 | 0.98 | 0.564 | 0.453 | 0.486
GGAACGAGGGCAAGTTGATTGCAGAGTTTGATGG | 1.16 | 0.697 | -0.325 | 0.396 | -0.755 | 1.84 | 0.925 | 1.03 | -0.0716 | 0.569
GCGACAGGGGCATCAGCAGGTTACCATAACTTAA | 0.0406 | 0.297 | -0.329 | 1.42 | -0.683 | 1.33 | 0.386 | 0.0152 | -0.411 | -0.547
CTCGAAAGGTCGGTTGAAGTGAGTATACGGATAA | 1.48 | 1.58 | -0.00237 | 1.54 | 0.166 | 2.45 | 0.257 | 1.02 | 0.428 | 0.796
TAGCCTAGATCATTGGGCCAGTATAGTACGCATC | -0.685 | -0.948 | -0.567 | -0.649 | -0.658 | -0.513 | 0.37 | -0.537 | -0.101 | -0.125
CGAACTAGGTCATCCATGACAGTGAATACATTGA | 3.96 | 2.2 | 0.578 | 2.07 | 0.325 | 5.09 | 7.88 | 6.33 | 4.18 | 5.8
CGTCCAAGGTCAATGCTAGGACAGTGAAAGCATT | 6.19 | 4.43 | 0.325 | 3.53 | 0.27 | 5.19 | 3.96 | 4.09 | 1.22 | 2.76
CCTACTGAGCCAAAAAGGTCATTGATGCCGATAA | 3.37 | 4.28 | 3.65 | 4.29 | 1.17 | 4.37 | 1.31 | 2.81 | 0.896 | 1.99
ACTAGCAGGCCAAGGGTCAGTCAAGATTAGTCCG | 1.44 | 1.16 | -0.0253 | 1.33 | -0.691 | 3.79 | 6.42 | 6.45 | 5.89 | 6.62
AGTCAAAGTTCACTAGGGAACGTAAGATTCAGCT | 5.18 | 5.47 | 2.42 | 3.27 | 0.67 | 4.19 | 6.45 | 6.13 | 3.52 | 5.22
